Source: PubChem BioAssay AID1159580 (chemical genetic matrix, 2015)
“And” between values parts separate entries of the source, which are not always exact repeats. Equal entries are not always repeated. In all, about 5,500 compounds went through this assay and about 2,000 (36%) were called active. Not shown: some 18% with an inconclusive outcome. Cut-off read from the data, not from the text of the source: active = normalized growth mostly below about 0.91 (no sharp cut-off); inconclusive = no clear call, values can overlap the other calls; inactive = mostly above about 0.92. Some of the results follow.

Experiment: chemical genetic growth profiling, strain panel (AID 1159580);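 note: tested at 20 µM; growth read once vehicle control cultures reached saturation at 30 °C; 1 = growth at the plate median or of vehicle wells; lower values mean less growth of the strain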
Details: S. cerevisiae deletion strains, growth OD

Measured: normalized growth

CC[C@@H]1[C@@H](O)N2C3C[C@H]1C1C(O)[C@]4(C[C@@H]12)c1ccccc1N(C)[C@@H]34 (some centres not stated)
inactive: locus YAL013W, strain DEP1, stronger effect = lower value 0.992 | locus YAL021C, strain ccr4, stronger effect = lower value 1.01 | locus YAL026C, strain drs2, stronger effect = lower value 1.04 | locus YAL030W, strain snc1, stronger effect = lower value 1.05 | locus YBL061C, strain skt5, stronger effect = lower value 1.04 | locus YBR009C, strain hhf1, stronger effect = lower value 1.02 | locus YBR021W, strain FUR4, stronger effect = lower value 0.989 | locus YBR023C, strain chs3, stronger effect = lower value 1.05 | locus YBR171W, strain sec66, stronger effect = lower value 1.07 | locus YBR229C, strain ROT2, stronger effect = lower value 0.991 | locus YBR231C, strain swc5, stronger effect = lower value 0.999 | locus YBR279W, strain paf1, stronger effect = lower value 1.04 | locus YCL011C, strain gbp2, stronger effect = lower value 1.02 | locus YCL016C, strain dcc1, stronger effect = lower value 1.02 | locus YCL029C, strain bik1, stronger effect = lower value 0.956 | locus YCL061C, strain MRC1, stronger effect = lower value 1.04 | locus YCL069W, strain vba3, stronger effect = lower value 1.04 | locus YCR088W, strain abp1, stronger effect = lower value 1.04 | locus YDL005C, strain med2, stronger effect = lower value 1.05 | locus YDL035C, strain GPR1, stronger effect = lower value 1.01 | locus YDL040C, strain nat1, stronger effect = lower value 1.03 | locus YDL074C, strain BRE1, stronger effect = lower value 0.972 | locus YDL101C, strain DUN1, stronger effect = lower value 0.984 | locus YDL134C, strain PPH21, stronger effect = lower value 0.986 | locus YDL185W, strain tfp1, stronger effect = lower value 0.963 | locus YDL192W, strain arf1, stronger effect = lower value 0.984 | locus YDR001C, strain nth1, stronger effect = lower value 1.02 | locus YDR069C, strain doa4, stronger effect = lower value 1.04 | locus YDR101C, strain arx1, stronger effect = lower value 0.981 | locus YDR137W, strain rgp1, stronger effect = lower value 1.04 | locus YDR150W, strain NUM1, stronger effect = lower value 1 | locus YDR159W, strain sac3, stronger effect = lower value 0.974 | locus YDR162C, strain NBP2, stronger effect = lower value 0.998 | locus YDR195W, strain ref2 1.03 | locus YDR297W, strain sur2, stronger effect = lower value 1.03 | locus YDR318W, strain mcm21, stronger effect = lower value 0.972 | locus YDR334W, strain swr1, stronger effect = lower value 1.03 | locus YDR335W, strain msn5, stronger effect = lower value 1.03 | locus YDR388W, stronger effect = lower value 0.978 | locus YDR392W, strain spt3, stronger effect = lower value 0.93 | locus YDR502C, strain sam2, stronger effect = lower value 1 | locus YEL003W, strain gim4, stronger effect = lower value 1.03 | locus YEL037C, strain rad23, stronger effect = lower value 1.02 | locus YEL061C, strain CIN8 (second series), stronger effect = lower value 1.04 | locus YEL061C, strain CIN8, stronger effect = lower value 0.995 | locus YER015W, strain faa2, stronger effect = lower value 1.02 | locus YER016W, strain bim1, stronger effect = lower value 1.01 | locus YER110C, stronger effect = lower value 0.977 | locus YER111C, strain swi4, stronger effect = lower value 1.06 | locus YER155C, strain BEM2 (second series), stronger effect = lower value 0.983 | locus YER155C, strain BEM2, stronger effect = lower value 0.991 | locus YER167W, strain BCK2, stronger effect = lower value 0.989 | locus YFR010W, strain ubp6, stronger effect = lower value 1.02 | locus YGL078C, strain dbp3, stronger effect = lower value 0.978 | locus YGL086W, strain mad1, stronger effect = lower value 0.992 | locus YGL167C, strain pmr1, stronger effect = lower value 1.03 | locus YGL173C, strain kem1, stronger effect = lower value 1.02 | locus YGL227W, strain vid30, stronger effect = lower value 1.05 | locus YGL240W, strain doc1, stronger effect = lower value 0.979 | locus YGL248W, strain PDE1, stronger effect = lower value 0.991 | locus YGL253W, strain hxk2, stronger effect = lower value 1.04 | locus YGR078C, strain PAC10, stronger effect = lower value 0.984 | locus YGR135W, strain pre9, stronger effect = lower value 0.96 | locus YGR229C, strain SMI1, stronger effect = lower value 1 | locus YGR252W, strain gcn5, stronger effect = lower value 1 | locus YHR013C, strain ard1, stronger effect = lower value 1.03 | locus YHR027C, strain rpn1, stronger effect = lower value 1.02 | locus YHR030C, strain SLT2, stronger effect = lower value 0.993 and 0.984 | locus YHR079C, strain IRE1 (second series), stronger effect = lower value 0.965 | locus YHR079C, strain IRE1, stronger effect = lower value 0.981 | locus YHR094C, strain hxt1, stronger effect = lower value 0.983 | locus YHR129C, strain ARP1, stronger effect = lower value 0.982 | locus YHR142W, strain chs7, stronger effect = lower value 1.1 | locus YHR200W, strain rpn10, stronger effect = lower value 0.981 | locus YIL066C, strain RNR3, stronger effect = lower value 0.993 | locus YIL073C, strain SPO22, stronger effect = lower value 0.997 | locus YIL125W, strain kgd1, stronger effect = lower value 0.981 | locus YIR030C, strain dcg1, stronger effect = lower value 0.984 | locus YJL092W, strain hpr5, stronger effect = lower value 1.04 | locus YJL095W, strain BCK1 (second series), stronger effect = lower value 1.01 | locus YJL095W, strain BCK1, stronger effect = lower value 0.966 and 1.01 | locus YJL115W, strain asf1, stronger effect = lower value 1.07 | locus YJL129C, strain trk1, stronger effect = lower value 1.06 | locus YJL134W, strain LCB3, stronger effect = lower value 0.993 | locus YJL154C, strain vps35, stronger effect = lower value 1.03 | locus YJL164C, strain tpk1, stronger effect = lower value 1.04 | locus YJL166W, strain qcr8, stronger effect = lower value 1.04 | locus YJL168C, strain set2, stronger effect = lower value 0.97 | locus YJL187C, strain SWE1 (second series), stronger effect = lower value 0.979 | locus YJL187C, strain SWE1, stronger effect = lower value 1.02 | locus YJR043C, strain POL32, stronger effect = lower value 0.973 | locus YJR066W, strain TOR1, stronger effect = lower value 0.926
